# Luciferase inh: firefly luciferase inhibition | purified firefly luciferase, luminescence, 8 min | Potency, µM (top dose mostly 57.1 µM), inactives show at the highest dose activity change, negative = inhibition, hits mostly inhibitors | AID 411 | actives 2.2% (n = 72,000); also: nearly all actives have a fitted effect of over 40% in size
# Target sequence (P08659 whole entry, looked up): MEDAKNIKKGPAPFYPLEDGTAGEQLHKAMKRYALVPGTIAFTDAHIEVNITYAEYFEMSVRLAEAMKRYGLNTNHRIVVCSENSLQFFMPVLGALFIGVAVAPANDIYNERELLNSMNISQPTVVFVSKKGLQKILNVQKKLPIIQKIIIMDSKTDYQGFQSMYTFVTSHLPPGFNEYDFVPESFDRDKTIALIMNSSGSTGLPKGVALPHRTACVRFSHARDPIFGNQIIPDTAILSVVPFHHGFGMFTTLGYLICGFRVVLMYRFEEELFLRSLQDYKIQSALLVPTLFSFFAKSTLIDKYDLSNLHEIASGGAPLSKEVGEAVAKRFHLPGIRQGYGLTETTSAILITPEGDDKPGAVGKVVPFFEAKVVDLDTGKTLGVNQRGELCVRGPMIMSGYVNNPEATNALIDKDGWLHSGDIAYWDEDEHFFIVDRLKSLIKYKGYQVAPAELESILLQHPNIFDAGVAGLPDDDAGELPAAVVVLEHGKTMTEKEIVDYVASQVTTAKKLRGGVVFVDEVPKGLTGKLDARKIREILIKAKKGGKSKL
#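 Here, luciferase activity is measured as luminescence following an 8 min room-temperature reaction at 10 uM ATP, pH 7.2. Every library sample is titrated.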
# p53ts 32C tox: p53ts cell cytotoxicity, permissive temperature; AID 924; H1299-p53A138V at 32C, ATP luminescence viability, 24 h; Potency, µM (top dose mostly 46.1 µM), without a hit: at the top dose activity change, negative = cytotoxicity, hits mostly cytotoxic; actives 0.93% (n = 130,000);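 also: 0% = DMSO and -100% = full killing by reference compound; nearly all actives have a fitted effect of over 55% in size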
#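 ATP-content luminescence (ATPlite) read-out after 24 h compound exposure at 32C in H1299-p53A138V cells (600/well). Tested up to 46 uM. Normalized to DMSO (0%) and 100 uM tamoxifen (100% killing); Hill-fit AC50.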
# p53ts 39C tox: p53ts cell cytotoxicity, nonpermissive temperature; H1299-p53A138V viability at 39C, ATP luminescence, 24 h; Potency, µM (highest dose often 46.1 µM), for the others: at the highest dose activity change, negative = cell killing, usual class: cytotoxic; actives 1.5% (n = 130,000); also: nearly all actives have a fitted effect of over 55% in size
# Active calls of the source: *; u = inconclusive; x = no result shown; [ ] = dose if it differs, or a comment. Sampled rows, rich in hits. Any-hit rate of the full collection: about 2.5%. Calls follow the shape of the dose curve; as a rule, active = well fitted curve in the direction sought with a large enough effect; inconclusive = small, poorly fitted or top-dose-only effect, or another doubt; inactive = no such curve, though single readings can be large; an effect the other way counts as inactive or inconclusive. Unless noted, % is scaled to controls: 0 for no effect and ±100 for the full control effect; potency is read from the fitted curve at half-maximal effect.
SMILES,Luciferase inh,p53ts 32C tox,p53ts 39C tox
Fc1ccc(-c2cc(-c3nc(-c4ccccc4)no3)[nH]n2)cc1,x,-3%,3%
Clc1ccc(-n2ncc3c(NCC4CCCO4)ncnc32)cc1 (stereo not drawn),5µM*,u,u
COc1ccc(CNC(=O)Cn2c(SCC(=O)Nc3ccc(OC)cc3)nc3ccccc32)cc1,x,-20%,u
COC(=O)c1cc(-c2ccc3c(c2)OCO3)nc2ccccc12,-17%,-28%,u
Cc1cc2cc3c(cc2nc1SCC(=O)N1CCN(C(=O)c2ccco2)CC1)OCO3,-2%,-15%,-17%
COc1cccc(-c2cc(C(=O)Nn3cnnc3)c3ccccc3n2)c1,3.2µM*,4µM*,5µM*
COc1ccccc1N1CCN(c2nc(-c3ccccc3)cc(C(F)(F)F)n2)CC1,0%,-4%,18%
COc1ccc(CCNc2ncnc3c2cnn3-c2ccc(C)c(Cl)c2)cc1,x,-15%,-26%
CCCCCCCCCC(=O)N[C@@H](CN1CCOCC1)[C@@H](O)c1ccccc1,1%,-10%,u
CC(=O)Nc1cccc(NC(=O)CSc2ccc(-c3sc(-c4ccccc4)nc3C)nn2)c1,x,14%,7.9µM*
CCOC(=O)OCC1OC(c2ccccc2)C=CC1Oc1ccc(F)cc1C (stereo not drawn),x,-6%[9.22 µM],-7%[9.22 µM]
O=C(O)c1cc(S(=O)(=O)Nc2cccc(Cl)c2)ccc1O,x,-2%,-11%
c1cnc2c(c1)ccc1cccnc12,0%[11.4 µM],u,3.2µM*
C=CC(=O)CC,x,8%[1.84 µM],-8%
Cc1ccc(-n2ncc3c(N(C)C)ncnc32)cc1Cl,x,u,7.9µM*
CCOc1ccc(C(=O)NCc2cccs2)cc1,-11%,-20%,-6%
COc1nc(C)ccc1-c1noc(-c2ccco2)n1,7.9µM*,13µM*,13µM*
Cc1cc(C)c2sc(N(Cc3cccnc3)C(=O)CCS(=O)(=O)c3ccccc3)nc2c1,x,-1%,16µM*
CCCCN(C)c1ncnc2c1cnn2-c1cccc(Cl)c1,x,u,16µM*
CNC1=C(Br)C(=O)c2ccncc2C1=O,x,0.79µM*,2µM*
O=C(Nc1cccc(F)c1)c1c(F)c(F)c(F)c(F)c1F,3%,-5%,5%
CCc1ccccc1-n1c(SCC(=O)Nc2ccc(C)cc2)nc2n[nH]c(C)c2c1=N,x,-17%,-6%
CS(=O)(=O)N1CCN(C(=O)c2ccc(-c3ccccc3)cc2)CC1,2%,-6%,-3%
c1ccc(Cn2c(-c3ccco3)nc3nc4ccccc4nc32)cc1,-25%,-11%,-13%
Cc1ccc2oc(-c3ccc(NC(=O)CC(C)C)cc3)nc2c1,u,-25%,-26%
SMILES,Luciferase inh,p53ts 32C tox,p53ts 39C tox
COc1cccc(NC(=O)c2c(-c3ccc(C)cc3)nnc3ccccc23)c1,x,-12%,-15%
c1ccc([C@H]2NCCc3c2[nH]c2ccccc32)cc1,0%[11.4 µM],3%[9.22 µM],0%[9.22 µM]
COc1cccc(-c2cc(C(=O)N3CCN(c4ncccn4)CC3)c3ccccc3n2)c1,6.3µM*,13µM*,u
Cc1ccccc1C(=O)Nc1cccc(N)c1,-2%,-1%,2%
CCc1ccccc1Nc1nn2c(=O)c3ccc(C(=O)NCc4ccccc4OC)cc3nc2s1,x,-11%,5%
Brc1ccc(-c2nc3ccccc3s2)s1,16µM*,u,-30%
COc1cccc(-c2cc(C(=O)NC3CCCC3)no2)c1,16µM*,u,u
CC(=O)C1CCC2C3CC(C)C4=CC(=O)CC[C@@]4(C)C3C(O)C[C@@]12C (stereo partly drawn),x,6%,-23%
OC[C@H]1O[C@@H](n2cnc3c(NCc4ccco4)ncnc32)[C@H](O)[C@@H]1O,x,16µM*,u
COc1cccc(CNC(=O)c2ccc(Cn3c(SCc4ccccc4)nc4cccnc43)cc2)c1,x,-26%,x
C[C@H](O)CO[C@H]1[C@H]2O[C@H]3[C@H](O)[C@@H](O)[C@@H](O[C@H]4[C@H](O)[C@@H](O)[C@@H](O[C@H]5[C@H](O)[C@@H](O)[C@@H](O[C@H]6[C@H](O)[C@@H](OC[C@H](C)O)[C@@H](O[C@H]7[C@H](O)[C@@H](OC[C@H](C)O)[C@@H](O[C@H]8[C@H](O)[C@@H](O)[C@@H](O[C@@H]([C@@H]1O)[C@@H](CO)O2)O[C@@H]8CO)O[C@@H]7CO)O[C@@H]6CO)O[C@@H]5CO)O[C@@H]4CO)O[C@@H]3CO,1%,-3%,-2%
COc1ccc(-c2nc(-c3ccc(NC(=O)c4ccc(Br)o4)cc3)no2)cc1OC,-7%,u,13µM*
O=C(/C=C/c1ccccc1)c1cccs1,x,32µM*,-81%
NCc1nnn(Cc2ccccc2)c1N,2%[11.4 µM],5%[9.22 µM],8%[9.22 µM]
O=c1oc(-c2ccco2)nc2ccccc12,-4%,-5%,2%
COc1cccc(C(=O)Cn2c(NCCO)nc3ccccc32)c1,x,9%,-1%
CCOc1ccc(CNC(=O)c2cc3ccccn3n2)cc1OC,x,-1%,-6%
